Sa growth inh: S. aureus growth inhibition. S. aureus RN4220 growth, OD600, 20 h, 42 °C; hits give low values. relative growth, % (no concentration beside the values). actives 0.53% (n = 170,000). AID 720641;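 active = relative growth at most 50% at the other temperature and 20+ points below 30 °C, or under 10% at both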
Sa helicase inh: S. aureus DNA helicase inhibition; purified S. aureus helicase, fluorescence unwinding assay; inhibition, % (test concentration not listed); actives 0.05% (n = 120,000); AID 485395; in the data active = inhibition above about 25%, passing the limit was not always enough;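 note: 0% = mean of negative control wells and 100% = mean of positive control wells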
The depositor's hits bear a star. In the library only some 0.52% were active in any assay of this set; here they are far more common.

Results for CC1Sc2ccc(C(=O)Nc3ccc(N4CCOCC4)cc3)cc2NC1=O (centres undefined) ?
Sa growth inh: 83; Sa helicase inh: -6

How did CS(=O)(=O)c1ccccc1C(=O)Nc1nnc(-c2ccc(Cl)cc2)o1 do in these assays?
Sa growth inh: 22; Sa helicase inh: 8

What do the screens show for `O/N=C/c1ccc(Cl)cc1`?
Sa growth inh: 96; Sa helicase inh: 6

What do the screens show for `CNC(=O)Nc1cc(C(F)(F)F)cc(C(F)(F)F)c1`?
Sa growth inh: 78

What do the screens show for `Cc1ccc(Nc2ssc(=O)c2Cl)cc1C`?
Sa growth inh: 88; Sa helicase inh: -5

Results for CCOc1ccc2ccccc2c1C=C1C(=O)N(C)C(=S)N(C)C1=O ?
Sa growth inh: 89; Sa helicase inh: 12

How did Nc1ccccc1N1CCCC1 do in these assays?
Sa growth inh: 2.8*; Sa helicase inh: 11

What do the screens show for `O=C(O)/C=C/C(=O)c1ccc(C2CCCCC2)cc1`?
Sa growth inh: -0.9*

What do the screens show for `CCCCCCCCCCCCCCCC(=O)O[C@@H]1[C@@H](O)[C@@H](O)[C@@H](C(NC(=O)[C@@H]2C[C@@H](CCC)CN2C)C(C)Cl)O[C@@H]1SC` (some centres undefined)?
Sa growth inh: 93

Results for CC(Sc1ncnc2ccccc12)C(=O)Nc1cccc(Cl)c1 (centres undefined) ?
Sa growth inh: 109; Sa helicase inh: 16

How did O=C(Oc1ccccc1)c1cc(-c2ccccc2)c(C(F)(F)F)s1 do in these assays?
Sa growth inh: 99

Results for Cc1ccc2[nH]c(C)cc(=S)c2c1 ?
Sa growth inh: 5.8*; Sa helicase inh: 1

How did Cc1cc(Br)ccc1SCC(=O)OCC(=O)Nc1cc(F)ccc1F do in these assays?
Sa growth inh: 102; Sa helicase inh: -10

How did CCN1CCN(Cc2cc(Cl)c3cccnc3c2O)CC1 do in these assays?
Sa growth inh: 74; Sa helicase inh: 27

What do the screens show for `CC(NC(=O)C12CC3CC(CC(C3)C1)C2)C(=O)NN` (centres undefined)?
Sa growth inh: 80; Sa helicase inh: 3

What do the screens show for `COc1cc(C2Nc3c(C)cc(C)cc3-c3cc(C)nn32)cc(OC)c1O` (centres undefined)?
Sa growth inh: 105

What do the screens show for `COc1cccc(-c2nnc(NC(=O)c3ccc(S(=O)(=O)N(C)C)cc3)o2)c1`?
Sa growth inh: 71; Sa helicase inh: 1

Results for COc1cccc(/C=N/NC(=O)c2ccccn2)c1 ?
Sa growth inh: 86; Sa helicase inh: -16

What do the screens show for `Cc1ccccc1NC(=O)CSc1nc(-c2ccco2)nc2cc(=O)[nH]n12`?
Sa growth inh: 77

How did O=C(COC(=O)Cc1ccsc1)Nc1ccc(C(F)(F)F)cc1 do in these assays?
Sa growth inh: 92; Sa helicase inh: 16

How did COc1nncc(-c2cnnc(SC)n2)n1 do in these assays?
Sa growth inh: 0.1*; Sa helicase inh: 8

What do the screens show for `CCn1c(CN(C)CCOc2ccc(OC)cc2)nc2cc(S(=O)(=O)N(C)C)ccc21`?
Sa growth inh: 82; Sa helicase inh: 18

What do the screens show for `Oc1nc2c(Cl)c(Cl)c(Cl)cc2o1`?
Sa growth inh: -1.2*; Sa helicase inh: 30

Results for CO[C@@H]1[C@@H](OC(N)=O)[C@@H](O)[C@H](Oc2ccc3c(O)c(NC(=O)c4ccc(O)c(CC=C(C)C)c4)c(=O)oc3c2C)OC1(C)C ?
Sa growth inh: -0.8*

What do the screens show for `CCCN1C(C(=O)c2ccccc2)=C(OC(=O)c2ccc(C)cc2)c2ccccc2S1(=O)=O`?
Sa growth inh: 97

What do the screens show for `CCCCCCCCCCCCC[N+](C)(C)Cc1ccccc1`?
Sa growth inh: -0.8*

How did O=C1c2ccccc2C(=O)c2c1oc1c3c(ccc21)OCN(CCCn1ccnc1)C3 do in these assays?
Sa growth inh: 5.8*; Sa helicase inh: 24

How did CCn1cc(C(=O)O)c(=O)c2cc(F)c(N3CCN(C)CC3)cc21 do in these assays?
Sa growth inh: -0.9*; Sa helicase inh: -28

How did C/C=C(/C)C(=O)OC1CC(O)(C(C)C)C2C(OC(=O)c3ccc(O)cc3)CC(C)=CCC12C (centres undefined) do in these assays?
Sa growth inh: 6.0*; Sa helicase inh: -1

Results for COc1ccc(/C(C)=N/O)cc1CSc1ccccn1 ?
Sa growth inh: 125

What do the screens show for `C/C(=C\c1nsc(Nc2ccc(F)c(Cl)c2)n1)N1CCC(C)CC1`?
Sa growth inh: 104; Sa helicase inh: 9

How did CCN(CC)c1ccc2c(c1)CCCN2 do in these assays?
Sa growth inh: 4.2*; Sa helicase inh: 8

How did C=CCn1c(-c2c(Nc3ccc(Cl)cc3)sc(C(=O)c3ccccc3)c2N)nnc1N1CCOCC1 do in these assays?
Sa growth inh: 83; Sa helicase inh: -20

How did CCOC(=O)c1c2c(n3ccccc13)C(=O)c1ccccc1C2=O do in these assays?
Sa growth inh: 9.7*; Sa helicase inh: -9

What do the screens show for `CC[n+]1c(C)sc2ccccc21`?
Sa growth inh: 46; Sa helicase inh: 16

How did COc1ccc2[nH]c(C)cc(=S)c2c1 do in these assays?
Sa growth inh: 83; Sa helicase inh: 12

Results for CC(C)CCSc1nc2ccccc2n1Cc1cc(=O)n2ccsc2n1 ?
Sa growth inh: 98; Sa helicase inh: 23

How did Cc1ccc2c(CC(=O)NCC(=O)OCc3ccccc3)coc2c1 do in these assays?
Sa growth inh: 96; Sa helicase inh: -11

How did CCCCOc1cccc2c1CCN(C)C2=O do in these assays?
Sa growth inh: 66; Sa helicase inh: 6

How did CC(C)(C)NC(=O)c1c(N)no[n+]1[O-] do in these assays?
Sa growth inh: 101; Sa helicase inh: -1

How did Cc1cc(Cl)cc(C)c1OCCn1ccnc1 do in these assays?
Sa growth inh: 19; Sa helicase inh: 0

Results for Cc1onc(-c2c(Cl)cccc2Cl)c1CC#N ?
Sa growth inh: 89

How did C=Cn1ccc(CCC)c1-c1cccs1 do in these assays?
Sa growth inh: 81; Sa helicase inh: -47

Results for COc1cccc(-n2nnnc2S(=O)(=O)Cc2ccccc2)c1 ?
Sa growth inh: -1.1*; Sa helicase inh: 2

How did CC(C)NCC(O)COc1ccc(C(C)(C)C)cc1 (centres undefined) do in these assays?
Sa helicase inh: 3

Results for Clc1ccc(/C=N/c2ccccn2)cc1 ?
Sa growth inh: 1.3*; Sa helicase inh: 12

How did Cc1nc2nc(N)[nH]c(=O)c2nc1C do in these assays?
Sa growth inh: 90; Sa helicase inh: 7

Results for N#CC(C#N)=C(Nc1ccc(Br)cc1)SCc1ccc(F)cc1 ?
Sa growth inh: 31; Sa helicase inh: -13

What do the screens show for `CCOC(=O)C1CCCN(C(=O)CCS(=O)(=O)c2cc3c(cc2Cl)NC(=O)CO3)C1` (centres undefined)?
Sa growth inh: 93

How did COc1ccc(CCN=C=S)cc1 do in these assays?
Sa growth inh: 9.0*; Sa helicase inh: 23

What do the screens show for `Cc1n[nH]c(C)c1CCCCCOc1ccccc1`?
Sa growth inh: 0.0*; Sa helicase inh: 13

Results for CCn1c(O)c(N=NC(N)=S)c2ccccc21 ?
Sa growth inh: 64; Sa helicase inh: 9

What do the screens show for `Cc1ccc(-c2[nH]c3ccccc3c2SCCN)cc1`?
Sa helicase inh: -17

How did O=C(Nc1cccc(-c2nc3ccccc3o2)c1)C1=COCCO1 do in these assays?
Sa helicase inh: 9

Results for CCOC(=O)c1cc(-c2ccccc2)n(CCC(=O)Nc2nc3c(C)cccc3s2)c1C ?
Sa growth inh: 93

How did CN(Cc1ccccc1F)C(=O)CCCn1c(=O)oc2ccccc21 do in these assays?
Sa growth inh: 90; Sa helicase inh: -12
